# Compound activity: PubChem BioAssay, several laboratories
# In the library only some 4.7% were active in any assay of this set; here they are far more common.
# PLK1 inh – blocks human PLK1 kinase activity. 0.53% of 97,000 active. P53350. recombinant PLK1 kinase, TR-FRET peptide phosphorylation. inhibition, % at 10 µM;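 active = inhibition of 50% or more in the single-concentration screen; inactive = inhibition below 50%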
# hDAT+cocaine – modulates human dopamine transporter uptake under cocaine; B-score at 10 µM; LLC-PK1 hDAT cells, [14C]-dopamine uptake with cocaine IC80; actives deviate in either direction; AID 449768; 1.3% of 110,000 active; Q01959;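 active = Z score or B-score, a plate-position-corrected score, falls beyond the plate's 99.7% confidence bounds, in either direction; inactive = both scores lie inside the 99.7% bounds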
# Target sequence (Q01959 whole entry, looked up): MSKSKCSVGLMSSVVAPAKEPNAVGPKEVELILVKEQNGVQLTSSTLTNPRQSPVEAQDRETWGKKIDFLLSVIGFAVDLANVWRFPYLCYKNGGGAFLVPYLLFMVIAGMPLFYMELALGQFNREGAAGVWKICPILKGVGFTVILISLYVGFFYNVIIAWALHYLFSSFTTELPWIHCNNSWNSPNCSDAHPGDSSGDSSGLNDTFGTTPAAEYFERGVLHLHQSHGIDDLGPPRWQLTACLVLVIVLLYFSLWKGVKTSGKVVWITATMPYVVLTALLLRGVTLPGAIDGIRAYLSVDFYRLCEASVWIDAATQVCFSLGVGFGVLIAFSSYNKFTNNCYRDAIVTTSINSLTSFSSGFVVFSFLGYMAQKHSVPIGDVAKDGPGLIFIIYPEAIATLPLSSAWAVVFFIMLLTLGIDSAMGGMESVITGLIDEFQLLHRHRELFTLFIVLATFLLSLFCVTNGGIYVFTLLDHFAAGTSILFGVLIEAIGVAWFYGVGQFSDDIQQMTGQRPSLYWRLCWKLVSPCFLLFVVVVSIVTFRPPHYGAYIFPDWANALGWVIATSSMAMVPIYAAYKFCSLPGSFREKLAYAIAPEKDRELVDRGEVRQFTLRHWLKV
# PLK1 PBD inh – blocks phosphopeptide binding to human Plk1 polo box domain; inhibition, %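 (tested at about 20 µM)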; Plk1 PBD phosphopeptide binding, fluorescence polarization; 0.13% of 97,000 active; P53350; in the data active = inhibition above about 34%, passing the limit was not always enough
# Cav32 inh – blocks human Cav3.2 T-type calcium channel. 4% of 100,000 active. Cav3.2-expressing cells, Fluo-4 calcium fluorescence FDSS; stronger effect = lower value. B-score at 10 µM. O95180;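 active = single-dose well whose peak fluorescence ratio is a statistical outlier from its plate by either plate-standardised score or position-corrected B-score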
# SDO1 yeast rescue – compounds rescuing growth of sdo1-depleted yeast, bone marrow failure model; S. cerevisiae sdo1-depleted JHY4D growth rescue, OD600 30 h; stronger effect = higher value; pdr5 snq2 efflux-pump mutant strain; z-score at 10 µM; 0.21% of 140,000 active; AID 817;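 active = z-score above 3 at both the 24 hr and the 30 hr optical density reads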
# PTK2B oligo ant – blocks oligomerization of human Pyk2 in cells; Q14289; Q293 cells, Pyk2 FERM NanoBiT luminescence; stronger effect = lower value; z-score (the deposit names both 25 µM and 10 µM); 0.83% of 99,000 active;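 active = Z-score of -3 or lower, scaled per plate to the spread of control and sample wells; inactive = z-score above -3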;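 also: negative z-score means lost luminescence so less FERM oligomerization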
# Numbers stand for hits; 0 = inactive; - = not tested or not shown.
SMILES,PLK1 inh,hDAT+cocaine,PLK1 PBD inh,Cav32 inh,SDO1 yeast rescue,PTK2B oligo ant
Cn1cccc1Cc1nnc(SCC(=O)Nc2ccc3c(c2)OCO3)n1CCc1ccccc1,-,0,-,-9.23,0,-
CCCCC(=O)Nc1ccc(C(=O)Nc2ccc(S(=O)(=O)Nc3ccc(C)cc3)cc2)cc1,-,-,-,-,0,-
CCOC(=O)C(=CNc1cc(C)nn1-c1ccc(Cl)cc1)C(=O)OCC,0,0,0,0,0,0
Cc1sc(NC(=O)C2C3C=CC(C3)C2C(=O)O)c(C(N)=O)c1-c1ccc(C(C)C)cc1 (stereo not given),-,-,-,-,0,-
CC[C@H](C)/C=C(C)/C=C/C1=CC2=CC(=O)[C@]3(C)OC(=O)[C@@H](C(C)=O)[C@@H]3C2=CO1,-,0,-,-4,-,-
CC(C)Cc1cc(C(=O)Nc2ccc(F)cc2F)no1,-,0,-,0,0,-
CCCCNC(=O)Cc1coc2ccc3ccccc3c12,0,0,0,0,0,0
COc1ccc(Oc2cn[nH]c2-c2ccc(O)cc2O)cc1,0,0,0,-5.95,0,-3.55
CCOc1ccc(N(CC(=O)Nc2ccc(OC)cc2)S(=O)(=O)c2c(C)noc2C)cc1,0,0,0,0,0,-
Cc1cc(C)cc(NC(=O)C2(c3ccccc3)CC2(Cl)Cl)c1 (stereo not given),0,0,0,-6.13,0,0
Nc1c(-c2ccc(Cl)cc2)cnn1-c1cccc([N+](=O)[O-])c1,0,-3,0,0,0,0
Cc1ccc(-c2nnn(CC(=O)N(CC(=O)NC3CCCCC3)c3cnc4ccccc4c3)n2)o1,0,0,0,-4.37,-,0
C/C=C/C=C/C(=O)N1CC[C@]23c4ccccc4N[C@H]4N(C)c5cccc6c5[C@]42CCN([C@H]6C2OC2(C)C)[C@H]13 (stereo not given in full),-,0,-,-4.5,-,-
Cc1ccc(-n2nnc3c(=O)oc4ccccc4c32)cc1,0,0,0,0,0,0
Cn1cccc1Cc1nnc(SCC(=O)Nc2ccc(F)cc2)n1CCc1ccccc1,-,0,-,-7.36,0,-
COc1ccc(S(=O)(=O)NC(C)C(=O)Nc2ccccc2C(F)(F)F)cc1 (stereo not given),0,-1.69,0,0,0,0
COc1ccc(-c2cc(C(=O)N3CCN(C(c4ccccc4)c4ccccc4)CC3)no2)cc1OC,0,0,0,-6.3,0,0
COc1ccc(S(=O)(=O)N(CC(=O)N/N=C/c2cccs2)c2cc(C)cc(C)c2)cc1OC,0,0,0,0,0,-3
N#Cc1cccc2cnccc12,-,-2.9,-,0,0,0
CN(C)S(=O)(=O)c1ccc(Cl)c(NC(=O)COc2ccccc2[N+](=O)[O-])c1,-,-,-,-,0,0
CC(=O)Nc1ccc(S(=O)(=O)N[C@@H](C)C(=O)OCc2ccc(Cl)cc2)cc1,-,-,-,-,0,-
Cc1ccc(-c2nn[nH]n2)cc1,0,-8.2,0,0,0,0
CN(Cc1ccccc1)c1nc2c(c(=O)[nH]c(=O)n2C)n1CCOc1ccccc1,0,0,0,-4.8,0,0
COC(=O)C1=C(C)N(CCCCCC(=O)O)C(=O)NC1c1ccccc1 (stereo not given),-,0,-,0,-,-
Cc1nc(CS(=O)c2ccc(Cl)cc2)cc(NCc2ccc(Cl)cc2Cl)n1 (stereo not given),0,2.65,0,-5.75,0,0
SMILES,PLK1 inh,hDAT+cocaine,PLK1 PBD inh,Cav32 inh,SDO1 yeast rescue,PTK2B oligo ant
Cc1cccc(C)c1NC(=O)CN(C)C(=O)C(c1ccccc1)c1ccccc1,-,-,-,-,0,-
C=CCOc1cccc(C2C(C(=O)c3ccco3)=C(O)C(=O)N2CCN(CC)CC)c1 (stereo not given),52.5,0,0,0,0,0
Cc1ccc(-n2[nH]c(C)c(/C=N/c3ccccn3)c2=O)cc1,0,0,0,0,0,0
CCC(C)(C(=O)NC1CCCC1)N(Cc1ccco1)C(=O)c1ccc2c(c1)OCO2 (stereo not given),0,0,0,-3.6,0,0
Cc1cccc2sc(NNC(=O)c3cc(-c4cccs4)nc4ccccc34)nc12,-,-,-,-,0,-
COc1ccccc1NC(=O)CSc1nnc(C)n1CCc1ccccc1,0,-7.59,0,0,0,0
CCN(CC)CCN1C(=O)C(=O)/C(=C(/O)c2ccc(OC)cc2)C1c1ccco1 (stereo not given),0,-,0,-,0,0
Cc1cc(C)c2[nH]c(=O)c(CN(CC3CCCO3)C(=O)c3cnccn3)cc2c1 (stereo not given),0,2.53,0,0,0,0
Cc1ccc(Cn2ncc3c(N4CCOCC4)ncnc32)cc1,0,0,0,0,0,0
CCN(CC)c1ccc2cc(-c3nc4ccccc4n3C)c(=O)oc2c1,0,0,0,0,0,0
CCN(CC)S(=O)(=O)c1ccc2c(c1)C(=NO)c1cc(S(=O)(=O)N(CC)CC)ccc1-2,0,0,0,-5.7,0,-3
Cc1ccc(NC(=O)CSC2=C(C#N)C(c3ccco3)C3=C(CC(C)(C)CC3=O)N2)cc1 (stereo not given),0,0,0,0,0,-3.37
c1ccc2nc3ccccc3nc2c1,-,0,-,-4.4,0,-
Cc1ccccc1-n1c(SCC(=O)N/N=C/c2sccc2C)nc2ccccc2c1=O,-,-,-,-,0,-
O=C(Nc1ccc(Cl)c(C(F)(F)F)c1)c1ccco1,0,0,0,-5.8,0,0
Cc1ccc(C(=O)CC2(O)C(=O)N(Cc3ccc4c(c3)OCO4)c3ccccc32)cc1 (stereo not given),0,0,0,-7.53,0,0
c1cnc(N2CC[N+]3(CCCC3)CC2)nc1,0,0,0,0,0,0
Cc1ccc(C(C(=O)Nc2ccc3c(c2)OCO3)N(C)C(=O)/C=C\c2ccc3c(c2)OCO3)cc1 (stereo not given),-,-,-,-,0,-
CC(=O)C1=C(C)NC(SCC(=O)c2ccc(Cl)cc2)=C(C#N)C1c1ccco1 (stereo not given),0,0,0,-4.5,0,0
O=C(O)CCNC(=O)c1ccc(Br)o1,-,0,-,0,0,0
CCc1c(C)nc(SC(C(=O)O)c2ccccc2)c(C#N)c1C (stereo not given),-,-,-,-,0,-
C/C(=N/O)c1ccccn1,-,-4.62,-,0,-,-
CCOc1ccc2ccccc2c1/C=N/NC(=O)CNC(=O)Cc1ccccc1,-,-,-,-,0,-
COc1ccc2nc(Nc3nc(C)c(CCC(C)C)c(=O)[nH]3)nc(C)c2c1,0,0,0,-5.36,0,0
C=CCOC(=O)/C(=C\C=C\c1ccccc1)NC(=O)c1ccccc1,-,-,-,-,0,-
